PubChem BioAssay (NCI)
The panel holds about 83,000 compounds, 20% with a hit somewhere; the sample as a whole holds those more often.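 Interpretation: 100, growth as untreated; towards 0, rising growth inhibition; 0, no net growth; 0 to -100, cell death. Compounds scoring below 10 were considered active.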 Values without a mark were called inactive. Calls of active or inactive are those of the source.

system: RPMI-8226 leukemia; assay: NCI-60 one-dose screen, 48 h (100 = growth as untreated, 0 = no growth, -100 = all killed); details: 10 µM unless noted
Protocol: Growth inhibition of the RPMI-8226 human tumor cell line is measured as a screen for anti-cancer activity. Cells are grown in 96 well plates and exposed to the test compound for 48 hours. Compounds are tested at a single concentration, which is 10^-5 M for most compounds. The reported endpoint is percent growth (GI% or GIPRCNT), where numbers from 0 - 100% represent growth inhibition, and numbers from -100% - 0 represent cell death. For example, a value of 40 represents 60% growth inhibition. A value of 0 means no net growth occurred over the course of the experiment. A value of -40 indicates 40% of cells at the beginning of the experiment died by the end of the experiment. A value of -100 means all cells are dead at the end of the experiment.
NCI-60 Human Tumor Cell Lines Screen was performed using the standard one-dose NCI protocol, which is described in more detail at https://dtp.cancer.gov/discovery_development/nci-60/default.htm.
Compounds with GIPRCNT values below 10 were considered active. Activity score was based on GIPRCNT using the following formula: […]
Score is 0 for GIPRCNT values of 100 or above, 50 for GIPRCNT values of 0, and 100 for GIPRCNT values of -100.

Row | SMILES | growth
1 | CCCCCCCCCCN(CCCCCCCCCC)CC(=O)c1ccc2cc(Br)c3ccccc3c2c1 | -33.1% (active)
2 | COc1ccc2c(c1)[nH]c(=O)c1c3cccnc3cn21 | 32%
3 | CNC(=O)c1cc(Oc2ccc3nc(Nc4ccc(Cl)c(C(F)(F)F)c4)ccc3c2)ccn1 | 53.8%
4 | COC(=O)[C@H](CSC)N(C)C(=O)[C@@H]1CSSC[C@@H](NC(=O)c2nc3ccccc3cc2O)C(=O)NCC(=O)N1C | 85.2%
5 | Oc1ccc(CN2CCC(N3CCOCC3)CC2)c2cccnc12 | 7.8% (active)
6 | Nc1n[nH]c2cc(F)c([C@@H]3Nc4c(F)cc5[nH]ncc5c4[C@H]4C5CCC(C5)[C@@H]34)cc12 (stereo not given in full) | 5.57% (active)
7 | Cc1nn(-c2ccccc2)c2nc3c(c(-c4ccc(Cl)cc4)c12)CNC1(CCSCC1)N3 | 109%
8 | COc1ccc2[nH]c(O)c(/C=c3/cc4c(c(-c5ccc(F)c(OC)c5)n3)=Nc3ccccc3-4)c2c1 | -20.4% (active)
9 | CN(c1ccccc1)c1ccc2c(c1)OCCC21CC1Nc1cnccc1C(=O)O (stereo not given) | 82.6%
10 | N#Cc1c(N)nc(NCCO)nc1-c1ccc(F)cc1 | 94.1%
11 | Cn1c(=O)c2c(nc(Cl)n2CCl)n(C)c1=O | 92.3%
12 | CC(=O)N1C(=S)NC(=O)C1Cn1c(-c2ccccc2)nc2ccccc21 (stereo not given) | 97.3%
13 | CCSC1=NC2C(N(CC)C(=O)N2CC)N1/N=C/C=C/c1ccccc1[N+](=O)[O-] (stereo not given) | 17.3%
14 | CN(Cc1cnc2nc(N)nc(N)c2n1)c1ccc(C(=O)N[C@@H](CCc2nn[nH]n2)c2nn[nH]n2)cc1 | 44.1%
15 | Cc1ccc(N2CCN(C(=S)c3cccs3)CC2)cc1 | 95.6%
16 | Cc1c(C(=O)OC(=NC2CCCCC2)NC2CCCCC2)sc2c1c(=O)nc1c(C#N)n[nH]n12 | 137%
17 | CN1C(=O)N(C)C2C1NN=c1s/c(=C\c3ccccc3)c(=O)n12 (stereo not given) | 61.6%
18 | CN(C)CCCn1c(=O)c2ccccc2c2ccccc21 | 59.9%
19 | O=C(N/N=C/C=C/c1ccc([N+](=O)[O-])o1)c1cc2ccccc2cc1O | -11.2% (active)
20 | O=c1ccn2nc3ccccc3c2[nH]1 | 101%

Row | SMILES | growth
21 | COc1ccc(C(=O)COc2ccc(/C=C3\Oc4ccccc4C3=O)cc2)cc1 | 89%
22 | COc1ccc(/C=N/C2=C(C#N)C(c3ccc(OC)cc3)c3ccc4ccccc4c3O2)cc1 (stereo not given) | 81.7%
23 | Cc1cccc(Cc2cnc(NC(=O)c3ccc4nnsc4c3)s2)c1 | 76.4%
24 | O=C(Nc1ccc(Nc2ccncc2)cc1)c1ccc(C(=O)Nc2ccc(Nc3ccncc3)cc2)cc1 | 3.64% (active)
25 | NC(N)=NN=C(c1ccccc1)c1ccccc1 | 25%
26 | c1csc(-c2c3ccc(=[N+]4CCCCC4)cc-3oc3cc(N4CCCCC4)ccc23)c1 | -39.1% (active)
27 | OC(COc1ccccc1Cl)COc1ccccc1Cl | 81.5%
28 | O=C(Nc1cccc(C(F)(F)F)c1)Nc1cccc(C(F)(F)F)c1 | -10.5% (active)
29 | CNc1ccc(NC)c2c1C(=O)c1ccccc1C2=O | 90.2%
30 | O=[N+]([O-])c1ccc(Sc2cccc[n+]2[O-])c2nonc12 | -12.2% (active)
31 | O=C1/C(=C\c2cccnc2)SC(=S)N1CCc1ccc(O)cc1 | 16.7%
32 | COc1ccc(C2CC(c3cccc(OC)c3)=NN2C(=O)c2cc(OC)c(OC)c(OC)c2)cc1 (stereo not given) | 15%
33 | Cn1c(=O)c2[nH]c(NN)nc2n(C)c1=O | 96%
34 | O=c1c2c3c(sc2n2c(-c4cc(-c5ccccc5)nn4-c4ccccc4)nnc2n1Cc1ccccc1)CCCC3 | 14.2%
35 | CCOP(=O)(OCC)C1CP(=O)(c2ccccc2)CC(C)=C1Cl (stereo not given) | 69.6%
36 | c1ccc(-c2nc([P+](c3ccccc3)(c3ccccc3)c3ccccc3)c(N3CCOCC3)o2)cc1 | -28.5% (active)
37 | COc1ccc(-c2c(N)n[nH]c2-c2ccc(Cl)cc2O)cc1OC | 74.5%
38 | N#C/C(=C\c1ccc(Br)cc1)n1nnc2cc(F)c(F)cc21 | 0% (active)
39 | Cc1cc(C(=O)c2ccccc2)c(C)c2c1[nH]c1ccc(Cl)cc12 | -0.677% (active)
40 | COc1cc(/C=C/C(=O)c2ccc(Nc3nc(Nc4ccc(F)cc4)nc(Nc4ccc(Cl)cc4)n3)cc2)cc(OC)c1OC | -47.5% (active)
